Inconclusive results are not listed. Active and inactive are the calls of the source. The calls were made as follows: active = hit-call score of the fitted dose curve at least 0.9, where 1 is the maximum; inconclusive = response in the unintended direction; inactive = score below 0.9.
Each molecule was assayed against Nucleoli Translocation, AR (gene 367) (UniProt P10275) (assay: UPITT_HCI_U2OS_AR_TIF2_Nucleoli_Agonist: University of Pittsburgh U2OS Androgen Receptor-Transcriptional Intermediary Factor 2 (AR-TIF2) Agonism High Content Imaging Assay for Nucleoli Translocation (AID 2283998)).
Summary of the method: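 Red-tagged human androgen receptor co-expressed with GFP-tagged TIF2 serves as the binding reporter. Primary testing used 20 uM final (0.2% DMSO); follow-up dose response covered 0.195 to 50 uM final (0.5% DMSO).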

Chain of Nucleoli Translocation, AR (gene 367) (P10275 whole entry, looked up): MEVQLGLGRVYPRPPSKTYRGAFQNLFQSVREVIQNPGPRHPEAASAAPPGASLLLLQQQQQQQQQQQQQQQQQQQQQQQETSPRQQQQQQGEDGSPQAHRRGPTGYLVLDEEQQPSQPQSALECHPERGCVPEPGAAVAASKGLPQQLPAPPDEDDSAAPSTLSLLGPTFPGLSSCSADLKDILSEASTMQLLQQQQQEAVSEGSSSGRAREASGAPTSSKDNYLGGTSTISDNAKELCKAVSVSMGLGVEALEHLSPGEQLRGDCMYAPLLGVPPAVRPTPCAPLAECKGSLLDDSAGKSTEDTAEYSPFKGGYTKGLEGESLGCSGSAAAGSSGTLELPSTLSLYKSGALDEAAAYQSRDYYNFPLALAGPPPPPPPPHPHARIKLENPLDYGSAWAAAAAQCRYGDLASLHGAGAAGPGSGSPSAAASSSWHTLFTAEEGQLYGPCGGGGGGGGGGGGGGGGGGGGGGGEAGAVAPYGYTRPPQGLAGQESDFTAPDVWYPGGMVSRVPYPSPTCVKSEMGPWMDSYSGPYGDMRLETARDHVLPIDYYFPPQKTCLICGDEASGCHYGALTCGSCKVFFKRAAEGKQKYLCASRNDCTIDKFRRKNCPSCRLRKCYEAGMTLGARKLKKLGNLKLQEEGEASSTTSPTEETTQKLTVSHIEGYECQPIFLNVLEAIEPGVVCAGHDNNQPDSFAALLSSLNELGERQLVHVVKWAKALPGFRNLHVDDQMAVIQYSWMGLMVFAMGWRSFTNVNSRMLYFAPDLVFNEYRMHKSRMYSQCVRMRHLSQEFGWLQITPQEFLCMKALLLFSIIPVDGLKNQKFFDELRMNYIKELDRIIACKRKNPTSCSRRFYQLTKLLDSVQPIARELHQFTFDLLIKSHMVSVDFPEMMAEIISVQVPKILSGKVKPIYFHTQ

| SMILES | outcome | AC50 |
| --- | --- | --- |
| O=C(CCl)Nc1ccccc1 | inactive |  |
| CC(C)N(C(=O)CCl)c1ccccc1 | inactive |  |
| CC(=Cc1ccccc1)[N+](=O)[O-] | inactive |  |
| CNC(=O)O/N=C/C(C)(C)S(C)(=O)=O | inactive |  |
| O=[N+]([O-])c1ccc(Cl)c([N+](=O)[O-])c1 |  | 3.34 µM (active) |
| O=C1c2ccccc2C(=O)C1C(=O)C(c1ccccc1)c1ccc(Cl)cc1 (configuration not stated) | inactive |  |
| O=C(NC(=O)c1c(F)cccc1F)Nc1cc(Cl)c(OC(F)(F)C(F)C(F)(F)F)cc1Cl (configuration not stated) | inactive |  |
| CCOP(=S)(OCC)OP(=S)(OCC)OCC | inactive |  |
| Cc1cc(Cl)ccc1OCCCC(=O)O | inactive |  |
| O=C(N[C@H]1CN2CCC1CC2)c1ccc2c(c1)OCCO2 | inactive |  |
| COCCl | inactive |  |
| OC(Cc1ccccc1Cl)(Cn1[nH]cnc1=S)C1(Cl)CC1 (configuration not stated) | inactive |  |
